The results in this text go back to ChEMBL document CHEMBL4513216, “Probing the Open Global Health Chemical Diversity Library for Multistage-Active Starting Points for Next-Generation Antimalarials” (ACS Infect Dis, 2020).

SMILES strings stand for the structures. In all, about 69,000 compounds went through this assay and about 8,600 (12%) showed an effect of 50% or more. For the sample, strong results were picked, then their nearest neighbours and some compounds at random.

The assay has as its system Plasmodium berghei. Nature of the assay: Screen against P. berghei liver stage (PbLuc), transformed with Luciferase, at 10uM. Conditions: tested at 10 uM. In kind it is functional, HepG2.
As for `COC(=O)C(C)N(Cc1cc(=O)n(C)c(=O)n1C)C1CC1` (configuration not stated), the INHIBITION was -37.1%.

`CCS(=O)(=O)N1CCC2(CCC2NC(=O)c2ccn(C)c2)CC1` (configuration not stated): the INHIBITION was 8.53%.

With `Cc1cnn(CC2CCCN2C(=O)Cc2c(C)nc(C)[nH]c2=O)c1` (configuration not stated), the INHIBITION was determined as 31.8%.

For `CC(=O)N1CCC(Cc2cnc(-c3c(C)n[nH]c3C)cn2)CC1`, the INHIBITION amounted to 1.5%.

With `CN1CCCN(C(=O)NCCOc2ccc3c(c2)OCO3)CC1`, the INHIBITION came to 33.3%.

As to `CC(C)c1nccn1C1CCCN(C(=O)c2nccnc2N)C1` (configuration not stated), the INHIBITION is 41.5%.

Consider `Cc1ccc(N2C[C@@H]3CCCO[C@@H]3[C@H](N3CCCC3)C2)nn1`, for which the INHIBITION came out at 20.1%.

As for `Cc1cc(CN(C)C(=O)CN2CC3(CCNCC3)OC2=O)no1`, the INHIBITION worked out at -20.7%.

With `NS(=O)(=O)c1ccc(NCc2ccccc2)cc1C(F)(F)F`, the INHIBITION was 77.7%.

As for `CCS(=O)(=O)NCC(=O)N(C1CC1)C1Cc2ccccc2C1`, the INHIBITION is 7.39%.

Regarding `O=C(c1ccncc1)N1CCCn2nnc(COCCO)c2C1`, the INHIBITION is listed as 29.8%.

`CN(C)CC1CN(Cc2cc(Cl)cc3cccnc23)CCO1` (configuration not stated): the INHIBITION is on record as 23.4%.

For the compound `COc1cc(C2Nc3cc(Cl)ccc3C3=NCCN32)ccc1O` (configuration not stated), the INHIBITION was -43%.

Consider `CCc1nc(CC(=O)N2CCn3c(CC)nnc3C2)cs1`, for which the INHIBITION turned out to be -12.33%.

As for `CCNc1cc2c(nn1)CCN(C(=O)c1cc3ccccc3o1)C2`, the INHIBITION was 17.4%.

Consider `Cc1ccnc(C2COCCN2C)n1` (configuration not stated), for which the INHIBITION is listed as 8.905%.

As to `CCc1noc(CS(=O)(=O)CC=C(C)C)n1`, the INHIBITION worked out at 21.9%.

As to `COc1ccc(CN(C)C(=O)CSc2nnc(N)s2)c(OC)c1OC`, the INHIBITION came to 18.9%.

Consider `CN1CCOC(CNC(=O)CCCOc2cccc(F)c2)C1` (configuration not stated), for which the INHIBITION is reported as -5.2%.

`Cc1cc(C(=O)CN2CCN(c3ncccn3)CC2)c(C)n1C(C)C`: the INHIBITION is reported as 26.4%.

As to `Cc1cc(-c2cnc(N3CCNC(=O)C3)nc2-c2cccnc2C)on1`, the INHIBITION stood at 39.2%.

As for `CS(=O)(=O)N1CCCC1c1cccc(Nc2nccs2)n1` (configuration not stated), the INHIBITION is recorded as -17.7%.

As to `CCN(CC1CCCO1)C(=O)Nc1cccc(Cl)c1OC` (configuration not stated), the INHIBITION stood at 26.4%.

For `Cc1noc(C)c1C1CCCN1C(=O)CN1C(=O)OC(C)(C)C1=O` (configuration not stated), the INHIBITION is on record as 40.7%.

As for `O=C(NCCCn1ccnc1)N1CCCC1c1ccsc1` (configuration not stated), the INHIBITION is 28.4%.

Consider `CN(Cc1ccnc2ccccc12)C1CCS(=O)(=O)C1` (configuration not stated), for which the INHIBITION was 45.2%.

On to `Cc1cnn(CC2CCCN2C(=O)CCc2c(C)nc(C)[nH]c2=O)c1` (configuration not stated), for which the INHIBITION is given as -37.7%.

Turning to `O=C1CC(c2ccncc2)C2(CCN(CCc3ccccc3)CC2)N1` (configuration not stated), the INHIBITION is reported as 90.8%.

As to `COCc1cccc(NCc2cccnc2)c1`, the INHIBITION is given as 36.5%.

In the case of `COc1cc(C)ccc1OCCC(=O)N1CCCC(n2cncn2)C1` (configuration not stated), the INHIBITION is -16%.

Turning to `COc1ccccc1CC(=O)NS(=O)(=O)c1ccc(C#N)cc1`, the INHIBITION is recorded as 15.6%.

Consider `CC(=O)c1cnc(NCC2OCCc3ccccc32)nc1C` (configuration not stated), for which the INHIBITION was 74.9%.

On to `Nc1nc(C2CCN(C(=O)c3cnco3)CC2)cs1`, for which the INHIBITION worked out at 18.9%.

As to `c1cc(NCc2cscn2)cc(OCCN2CCCCC2)c1`, the INHIBITION was 56.1%.

Turning to `CCn1cc(C2=CCN(CCCOc3ccccc3)CC2)cn1`, the INHIBITION amounted to 9.56%.

With `c1cncc(-n2cnnc2CC2CCNCC2)c1`, the INHIBITION is 8.08%.

Take `COC(=O)c1cc(CN2CCN(c3nc(C)cnc3C)CC2)ccc1O`: the INHIBITION worked out at 51.2%.

For `CCOCc1nc(N2CCOCC2)sc1C(=O)NCCCc1ccco1`, the INHIBITION amounted to 24.5%.

Consider `CCOCC1CN(C(=O)c2ccco2)Cc2cnn(CC)c21` (configuration not stated), for which the INHIBITION is on record as 78.8%.

Consider `CN(C)C(=O)CN1CCCC2(CCN(c3ccsc3)C2=O)C1` (configuration not stated), for which the INHIBITION is 40.4%.

Regarding `Cn1cccc1C(=O)N1CC[C@H]2[C@@H]1CCC(=O)N2CC1CC1`, the INHIBITION is 54.1%.

On to `CN(C)c1ccc(NC(=O)NCC2CCOC2)cn1` (configuration not stated), for which the INHIBITION came to 77.85%.

With `Cn1ccnc1C(=O)N1CCC2(CC1)CC(Oc1cccnc1)CO2` (configuration not stated), the INHIBITION is listed as 32.4%.

As to `O=C(COC[C@H]1CC[C@H]2[C@H](CCN2c2ccccn2)O1)N1CCCC1`, the INHIBITION is recorded as -37.4%.

In the case of `Cc1oc(-c2ccccc2)nc1CN1CCC(c2ccnn2C)CC1`, the INHIBITION was found to be 69.7%.

For `CC(O)c1cn(CC2CCN(C(=O)c3cscn3)CC2)nn1` (configuration not stated), the INHIBITION is listed as 30.3%.

As to `Cc1cccc(Nc2cc(C)nc(C3CCCCN3CC(N)=O)n2)n1` (configuration not stated), the INHIBITION was 18.9%.

For the compound `CC(N)C(=O)N1CCC(Oc2cccc(C(F)(F)F)c2)CC1` (configuration not stated), the INHIBITION was found to be 26.6%.

In the case of `COCCNC(=O)Cn1cc(OCc2ccccc2)c(=O)cc1CO`, the INHIBITION was found to be -8.66%.

`CC(C)n1ccnc1CN1CCOC(CCc2ccccc2)C1` (configuration not stated): the INHIBITION amounted to 9.34%.

With `CCc1ncncc1C(=O)N1CCCC(n2nc(C)nc2C)C1` (configuration not stated), the INHIBITION worked out at -31.8%.

Take `Cc1nsc(N2CCN(C(=O)Nc3cccc(F)c3)CC2)n1`: the INHIBITION is on record as 68.3%.
